L3MBTL1 block: inhibitors of human L3MBTL1. 0.66% of 230,000 active. AlphaScreen L3MBTL1–H3K9me1 peptide binding. Q9Y468. Potency, µM (series often up to 57.1 µM), for inactives: at the highest dose activity, negative = inhibition, most hits filed as inhibitors; also: % is scaled to controls: 0 for no effect and ±100 for the full control effect; nearly all actives have a fitted effect of over 60% in size
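L3MBTL1 50 nM + b-AHA-H3(1-15)K9me1 75 nM, 30 min RT; compound added, 30 min RT; streptavidin donor/Ni-chelate acceptor beads 10 ug/mL each final, 30 min RT dark; AlphaScreen read.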
G9a block: inhibitors of human histone lysine methyltransferase G9a | Potency, µM (top dose mostly 102 µM), without a hit: at the highest dose activity, negative = inhibition, hits mostly inhibitors | G9a H3K9 monomethylation, AlphaScreen, 2 h | AID 504332 | 8.8% of 350,000 active | Q96KQ7; also: % is scaled to controls: 0 for no effect and ±100 for the full control effect; nearly all actives have a fitted effect of over 75% in size
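G9a (20 nM) was preincubated 15 min with compound, then reacted 2 h at room temperature with 500 nM biotin-H3K9 peptide and 20 µM SAM. Monomethyl-H3K9 detected by AlphaScreen using anti-H3K9me1 antibody.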
BAZ2B block: BAZ2B (human) inhibition | 4.4% of 360,000 active | AlphaScreen BAZ2B-H3K14Ac peptide displacement | Potency, µM (titrated, usually from 114 µM), for the others: at the highest dose activity change, negative = inhibition, hits mostly inhibitors | Q9UIF8; also: % is scaled to controls: 0 for no effect and ±100 for the full control effect; nearly all actives have a fitted effect of over 60% in size
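BAZ2B 50 nM plus b-H3(5-23)K14Ac 50 nM, PBS pH 7.4/0.01% Tween-20, 30 min RT; compound added (max 110 uM), 30 min RT; streptavidin donor/Ni-chelate acceptor beads 10 ug/mL final, 20 min dark; AlphaScreen read.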
HP1b binding inh: inhibitors of HP1-beta chromodomain binding to methylated histone tails; AlphaScreen HP1-beta / biotin-H3K9me3 peptide binding; AID 540317; P83916; 0.56% of 390,000 active; Potency, µM (doses to about 114 µM), for the others: at the top dose activity change, negative = inhibition, usual class: inhibitors; also: nearly all actives have a fitted effect of over 70% in size
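Compound inhibition of the preformed complex between 50 nM HP1-beta and 50 nM biotinylated H3K9me3 peptide was read by AlphaScreen. Buffer was PBS pH 7.4 with 0.01% Tween-20. Incubations ran 30 min at room temperature, with 10 ug/mL donor/acceptor beads.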
JMJD2A Tudor inh: JMJD2A Tudor domain (human) inhibition; O75164; AlphaScreen JMJD2A-Tudor / H3K4me3 peptide binding; Potency, µM (highest dose often 114 µM), for inactives: top-dose activity change, negative = inhibition, usual class: inhibitors; 4.4% of 390,000 active; AID 504339; also: % is scaled to controls: 0 for no effect and ±100 for the full control effect; nearly all actives have a fitted effect of over 50% in size
Starred values were filed as active, the others as inactive; ? = inconclusive; nt = not tested or not shown; [ ] = another dose, or the depositor's remark. The list is not random: actives were taken first. Their share in the collection is about 11%. Calls follow the shape of the dose curve; as a rule, active = well fitted inhibition curve with a large enough effect; inconclusive = small, poorly fitted or top-dose-only effect; inactive = no such curve, though single readings can be large or run the other way. Potency is read from the fitted curve at half-maximal effect.

SMILES	L3MBTL1 block	G9a block	BAZ2B block	HP1b binding inh	JMJD2A Tudor inh
Cn1c(N)c(C#N)c2c(c1=S)CSC(C)(C)C2	-2.7%	25.1µM*	-10.4%	5.0%	79.4µM*
O=C(C[n+]1cccc(C(=O)N/N=C/c2cccc([N+](=O)[O-])c2)c1)c1ccccc1	-5.9%	50.1µM*	-7.2%	21.0%	-32.4%
C#CCN1C(=O)S/C(=C\c2ccc(-c3ccc(C(=O)O)cc3C)o2)C1=O	5.01µM*	?	50.1µM*	-27.3%	89.1µM*
CCOC(=O)c1c(Oc2ccc(C(C)=O)cc2)nnc(-c2ccccc2)c1-c1ccccc1	nt	-28.7%[59 µM]	-27.9%	19.5%	-25.3%
Cc1ccccc1-c1nnc(CN2CCC(C)CC2)o1	nt	-13.5%	-15.9%	24.2%	-7.0%
Cc1ccc(NC(=O)C2CCCN(S(=O)(=O)c3c(C)nn(C)c3C)C2)c(C)c1 (centres undefined)	nt	9.3%[59 µM]	nt	13.4%	-22.7%
CSC1CCCCC1(O)CSc1nc2c(cc1C#N)CCCC2 (centres undefined)	-8.7%	2.51µM*	3.4%	?	20µM*
O=C(O)C(Cc1c[nH]c2ccccc12)NS(=O)(=O)c1ccc(Br)cc1 (centres undefined)	nt	?	-20.7%	?	28.2µM*
C=C(C)[C@H]1CC=C(CO)CC1	nt	25.5%[59 µM]	nt	nt	nt
C#CCOCCOCCOCCNc1nc(N2CCN(C(=O)CCCCCCCCCCNC(=O)[C@H](CCCCN)n3cc(CCO)nn3)CC2)nc(N2CCN(C(=O)CCCCCCCCCCNC(=O)[C@H](CCCCN)n3cc(CCO)nn3)CC2)n1	-10.3%	46.4%[2.33 µM]	5.5%	?	89.1µM*
Cc1c(Cl)cccc1NC(=O)CSc1ncccc1C(=O)Oc1ccccc1Cl	nt	-3.9%[59 µM]	0.6%	20.6%	-1.5%
Cc1cc(Cl)ccc1OCC(=O)N1CCC(c2nc3ccccc3o2)CC1	nt	-1.9%[59 µM]	4.3%	56.4%	12.3%
CCc1ccc(N2C(=O)CS(=O)(=O)C23C(=O)N(Cc2ccccc2)c2ccccc23)cc1 (centres undefined)	nt	?	-2.0%[57.1 µM]	-14.8%	-28.8%
CCOc1ccc(CNC(=O)CCS(=O)(=O)c2cc3c(cc2Cl)NC(=O)CO3)cc1OC	nt	4.0%[59 µM]	2.7%	46.6%	4.6%
Cc1ccc(/C=C/C(=O)c2ccc(C)cc2)cc1	10.7%	7.9%[59 µM]	11.2%	19.6%	-1.5%
CCOC(=O)c1ccc(N2C(=O)CC(N3CCC(Nc4ccc(F)cc4)CC3)C2=O)cc1 (centres undefined)	nt	10µM*	-31.2%	11.6%	?
CC(C)(C)c1ccc(C(=O)NNc2ncnc3c2cnn3-c2ccc(Cl)cc2)cc1	nt	9.3%[59 µM]	-1.8%	47.1%	-17.4%
CCN(CC)CCCC(C)Nc1c2ccc(Cl)cc2nc2ccc(OC)cc12 (centres undefined)	nt	8.44µM*	-34.1%	nt	nt
CN1CCN(CCCNC(=O)c2cnn(-c3ccc(F)cc3)c2-n2cccc2)CC1	nt	-8.1%[59 µM]	-11.5%	6.6%	-22.4%
COc1ccc(C(=O)/C=C(\C)Nc2ccc3c(c2)OCO3)cc1	-6.6%	70.8µM*	50.1µM*	?	28.2µM*
CCC(C)Sc1nc2c(c(=O)[nH]c(=O)n2C)n1CCc1ccccc1 (centres undefined)	-8.0%	-12.0%[59 µM]	8.7%	14.8%	5.9%
Cn1cnnc1SCC(=O)NNC(=O)c1ccc(Cl)cc1	1.7%	16.9%	0.5%	19.2%	-3.4%
Cc1cc(Nc2cccc(Cl)c2C)n2nc(Cc3ccccc3)nc2n1	nt	18.3%[59 µM]	-29.2%	45.8%	-26.7%
CCC(C)Sc1nc2c(c(=O)[nH]c(=O)n2C)n1CC(O)COc1ccccc1C (centres undefined)	-3.8%	5.62µM*	9.5%	-32.5%	-19.1%[57.1 µM]
CCSc1nc(N)c2c3c(sc2n1)CN(C)CC3	-0.1%	44.7µM*	6.9%	nt	nt
SMILES	L3MBTL1 block	G9a block	BAZ2B block	HP1b binding inh	JMJD2A Tudor inh
CCOC(=O)c1c(CSc2ccccc2)n(C)c2ccc(O)cc12	nt	35.5µM*	1.0%	14.3%	-12.0%
CC(=O)N(CCCN1CCOCC1)Cc1ccncc1	nt	50.1µM*	?	26.0%	0.0%[11.4 µM]
Nc1sc2c(c1C(=O)NC1CCS(=O)(=O)C1)CCCC2 (centres undefined)	-1.0%	7.94µM*	-6.9%	-6.5%	-34.0%
COc1cc(CNn2cn[nH]c2=S)cc(Cl)c1OCc1ccccc1	-1.8%	10µM*	-6.5%	2.8%	-22.1%
CCN(CC)S(=O)(=O)c1ccc(C(=O)NCCSc2c[nH]c3ccccc23)cc1	-7.8%	?	-33.7%	24.4%	-25.2%
O=C(CN1CCSCC1)N/N=C/c1cccc(Cl)c1	2.2%	3.16µM*	50.1µM*	59.6%	?
COCCCN(C(=S)NC(=O)c1ccc(Br)cc1)c1c(N)n(Cc2ccccc2)c(=O)[nH]c1=O	-2.7%	50.1µM*	-9.5%	-13.8%	-24.8%
COc1ccc(C(C)=NNc2ccc([N+](=O)[O-])cc2S(=O)(=O)Nc2ccccc2C(=O)O)c(OC)c1	-7.2%	nt	nt	-17.4%	?
CCN(CC)c1nc(C(F)(F)F)nc2c1nnn2Cc1ccccc1	27.4%	nt	74.6%	142.8%	85.4%
CCOc1ccc(NC(=S)NCc2ccc3c(c2)OCO3)cc1	-18.6%	10µM*	?	23.2%	-26.6%
COc1ccccc1C(=O)Nc1nnc(S(=O)(=O)N2CCCCC2)s1	nt	19.5%	-18.7%	75.6%	-3.4%
CCOc1ccc(NC(=O)C(=O)NCC(c2cccnc2)N2CCc3ccccc32)cc1 (centres undefined)	nt	-9.6%[59 µM]	2.6%	31.1%	1.3%
CC(=O)Nc1cc(OC(C)=O)c2nonc2c1OC(C)=O	2.51µM*	?	?	30.1%	-19.5%
C1=C(c2ccccc2)CCN(c2nc3ccccc3n3cnnc23)C1	nt	22.4µM*	6.2%	-1.1%	-34.5%
O=C(COC(=O)[C@H](Cc1c[nH]c2ccccc12)NC(=O)c1ccc(Cl)cc1)Nc1ccc2c(c1)OCO2	nt	?	56.2µM*	-13.4%	?
CCN(N=Nc1cccc([N+](=O)[O-])c1)c1cccc([N+](=O)[O-])c1	nt	?	?	-33.5%	?
O=C(c1ccccc1)N1CCN(C(=O)c2ccc([N+](=O)[O-])cc2)CC1	2.7%	0.4%[59 µM]	-4.5%	28.9%	2.8%
N#C/C(=N\Nc1ccccc1Cl)C(=O)c1ccccc1	-21.8%	?	?	-21.5%	-29.1%[57.1 µM]
c1ccc(N2CCN(c3nc4ccccc4n4cnnc34)CC2)cc1	nt	-9.9%	-20.7%	24.0%	-27.6%
CNC(=S)N(CCc1c(C)[nH]c2ccc(Cl)cc12)Cc1cc(OC)c(OC)c(OC)c1	-22.9%	31.6µM*	?	0.4%	?
Cc1c(/C=C2\SC(=O)N(CC(=O)Nc3ccc4c(c3)OCO4)C2=O)c2ccccc2n1C	-5.0%	16.8%	-33.1%[57.1 µM]	-11.3%	-26.2%
O=C(NC(NCc1ccccn1)(C(F)(F)F)C(F)(F)F)c1ccco1	?	16.5%	50.1µM*	26.4%	0.708µM*
Cc1ccc(C)c(NC(=S)Nc2cccc3cnccc23)c1	-0.6%[11.4 µM]	22.4µM*	-36.0%	-1.7%	-16.1%
CN(C)C(=O)CSc1nnc(-c2ccc(S(=O)(=O)N3CCCC3)cc2)n1C	nt	13.2%	-16.8%	12.0%	-12.1%
Cc1ccc(C(=O)N/C(=C\c2ccc(-c3ccc(Br)cc3)o2)C(=O)NCCCN(C)C)cc1	-13.4%	-50.0%	-36.8%	-6.7%	-35.5%
O=C(CN1CCN(CC(=O)Nc2ccccc2C(F)(F)F)CC1)Nc1ccccc1F	-6.4%	31.6µM*	-2.2%	67.3%	-9.4%

Screening data deposited in PubChem by National Center for Advancing Translational Sciences (NCATS).
